Hit rate of the full screen: of about 310,000 compounds, about 14,000 (4.5%) showed an effect of 50% or more. The effect is printed as a negative number. Only a selection was taken, and strong results are over-represented in it overall.

The record followed here is publication PMC4336329 (PLoS ONE, 2015).
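Also: peak tail current of the secondary pulse compared with the same well before compound.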

In this test the target is human ether-à-go-go-related gene (hERG) potassium channel (human, UniProt Q12809). The experiment in a line: primary screen, population patch clamp on CHO cells stably expressing hERG; higher = less effect of the substance.
human ether-à-go-go-related gene (hERG) potassium channel, sequence (Q12809 whole entry, looked up): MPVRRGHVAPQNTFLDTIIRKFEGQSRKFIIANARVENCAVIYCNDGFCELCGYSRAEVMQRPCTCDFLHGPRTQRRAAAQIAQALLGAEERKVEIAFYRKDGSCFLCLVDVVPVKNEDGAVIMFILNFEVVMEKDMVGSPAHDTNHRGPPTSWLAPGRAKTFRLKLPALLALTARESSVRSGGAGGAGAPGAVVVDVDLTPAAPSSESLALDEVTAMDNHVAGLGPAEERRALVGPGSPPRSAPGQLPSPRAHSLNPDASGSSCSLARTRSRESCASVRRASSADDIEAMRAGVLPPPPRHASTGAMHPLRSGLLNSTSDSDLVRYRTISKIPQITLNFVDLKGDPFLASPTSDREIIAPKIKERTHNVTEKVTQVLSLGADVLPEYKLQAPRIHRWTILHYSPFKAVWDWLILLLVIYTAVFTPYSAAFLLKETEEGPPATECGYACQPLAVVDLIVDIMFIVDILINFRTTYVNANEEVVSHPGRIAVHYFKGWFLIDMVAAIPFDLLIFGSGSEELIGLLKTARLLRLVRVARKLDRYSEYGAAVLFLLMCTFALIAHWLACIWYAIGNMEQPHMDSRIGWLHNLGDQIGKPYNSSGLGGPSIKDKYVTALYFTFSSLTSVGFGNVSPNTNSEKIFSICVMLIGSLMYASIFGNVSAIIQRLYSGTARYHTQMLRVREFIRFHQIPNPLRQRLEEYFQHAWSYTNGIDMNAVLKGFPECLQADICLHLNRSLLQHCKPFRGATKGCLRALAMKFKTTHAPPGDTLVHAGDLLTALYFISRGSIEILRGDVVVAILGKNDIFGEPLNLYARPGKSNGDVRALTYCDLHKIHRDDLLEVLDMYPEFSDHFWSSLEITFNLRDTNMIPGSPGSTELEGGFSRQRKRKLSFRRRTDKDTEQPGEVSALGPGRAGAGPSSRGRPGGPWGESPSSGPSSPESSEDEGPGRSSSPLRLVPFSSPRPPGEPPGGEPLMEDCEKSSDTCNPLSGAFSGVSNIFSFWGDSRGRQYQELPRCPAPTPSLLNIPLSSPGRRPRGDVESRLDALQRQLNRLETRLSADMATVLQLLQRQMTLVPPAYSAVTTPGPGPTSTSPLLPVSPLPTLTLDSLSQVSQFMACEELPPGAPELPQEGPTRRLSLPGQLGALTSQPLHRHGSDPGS
Take `O=C(c1cccc(C(=O)N2CCN(Cc3ccccc3)CC2)c1)N1CCN(Cc2ccccc2)CC1`: the “hERG current change (%, negative = inhibition) at 10uM” value is listed as -17.2%. The figure for `CN1CCN(c2ccc(NS(=O)(=O)c3ccc(Cl)cc3)cn2)CC1` is -40.2%. On to `CCCCOC(=O)Cn1c(=O)n(CC(=O)OCCCC)c2ccccc21`, for which the “hERG current change (%, negative = inhibition) at 10uM” value stood at -33.9%. The figure for `CS(=O)(=O)N1CCN(C(=O)Cc2ccc([N+](=O)[O-])cc2)CC1` is 0.692%. The figure for `Cc1noc(C)c1CC(=O)N1CCCC(C(=O)c2ccc(C(C)(C)C)cc2)C1` (stereo not drawn) is -18.8%; for `Cc1cc(C(=O)NCCCN2CCOCC2)n(-c2ccccc2)n1` it is 19.3%. With `CCn1cc(/C=N\NC(=O)Cc2ccc([N+](=O)[O-])cc2)c(C)n1` the figure was -25.1%. Regarding `CN1CCN(c2nc(N)cc(=O)[nH]2)CC1`, the “hERG current change (%, negative = inhibition) at 10uM” value is recorded as 15.2%. Turning to `COc1ccc(CCNC(=S)Nc2cccc3ccccc23)cc1`, the “hERG current change (%, negative = inhibition) at 10uM” value is -4.42%. The figure for `O=C(c1cc(F)ccc1F)C1CCCN(Cc2ccc3nonc3c2)C1` (stereo not drawn) is -12%; for `CCn1c(SCC(=O)Nc2nc(-c3ccccc3)cs2)nnc1-c1ccccc1O` it is -20.8%. Turning to `COCCCn1cc(C(=O)c2cc(OC)ccc2OCC(=O)N2CCCCC2C)cc(C#N)c1=O` (stereo not drawn), the “hERG current change (%, negative = inhibition) at 10uM” value was -22.9%. Turning to `COc1ccc(C(=O)NNC(=O)C23CC4CC(CC(C4)C2)C3)cc1OC`, the “hERG current change (%, negative = inhibition) at 10uM” value is recorded as 0.327%. Regarding `CN(C)Cc1c(-c2ccc(Cl)cc2)nc2ccccn12`, the “hERG current change (%, negative = inhibition) at 10uM” value is 0.0702%. On to `O=C(N/C(=C\c1ccc([N+](=O)[O-])cc1)C(=O)N1CCOCC1)c1cccc(Br)c1`, for which the “hERG current change (%, negative = inhibition) at 10uM” value is reported as -74.2%. The figure for `O=C(NNC1=NS(=O)(=O)c2ccccc21)c1cccc([N+](=O)[O-])c1` is 15%; for `COc1ccc(OC)c(S(=O)(=O)NCc2ccccn2)c1` it is 11.9%. With `Cl.c1cc(Nc2ncnc3sc4c(c23)CCC4)ccn1` the figure was 19.3%; with `CCN(Cc1ccc(NC(C)=O)cc1)CC1CCCN(CCc2cccc(F)c2)C1` (stereo not drawn), -24.4%; with `Cc1ccccc1N1CCN(C2CCCN(C(=O)c3cnsn3)C2)CC1` (stereo not drawn), -58.2%.

As for `COc1cccc(CN2CC(C(=O)NCc3cccc(N4CCCC4)c3)CCC2=O)c1` (stereo not drawn), the “hERG current change (%, negative = inhibition) at 10uM” value is reported as -5.08%. With `Cc1nc(Cc2nnc(SCC(=O)N3CCN(c4ccc(F)cc4)CC3)o2)cs1` the figure was -50.9%; with `O=C1c2ccccc2C(=O)N1C(CO)C(O)c1ccc([N+](=O)[O-])cc1` (stereo not drawn), -5.29%. With `Cc1cccc(NC(=O)NCCN2CCCCC2)c1` the figure was -25%. On to `CCCCOC(=O)Cn1c(=N)n(CCN(CC)CC)c2ccccc21`, for which the “hERG current change (%, negative = inhibition) at 10uM” value is recorded as -52.3%. The figure for `CN(C)C(=O)CSc1nnc([C@H](Cc2ccccc2)NC(=O)OC(C)(C)C)o1` is 5.98%. With `CC(C)CN1CCCC(N2CCN(c3cccc(Cl)c3)CC2)C1` (stereo not drawn) the figure was -21.5%; with `CC(C)Oc1ccc(C(CC(=O)O)c2ccc(F)cc2)cc1` (stereo not drawn), 6.58%; with `COc1ccc(C(C(=O)NC2CCCCC2)N(C(=O)c2ccccn2)c2cccnc2)cc1` (stereo not drawn), 22.4%. On to `O=C(NCCOC(=O)c1ccccc1)c1ccccc1`, for which the “hERG current change (%, negative = inhibition) at 10uM” value was 10.2%.

As for `Cl.N=c1n(CCCOc2ccc(F)cc2)c2ccccc2n1CC(N)=O`, the “hERG current change (%, negative = inhibition) at 10uM” value is reported as -41.6%. The figure for `COc1cc(CNC23CC4CC(CC(C4)C2)C3)ccc1OCc1ccccc1.Cl` is -64%; for `Cc1ccc(OCCSc2nnc(-c3cccs3)n2C)cc1` it is -37%.

Consider `O=C(OCC(=O)N1CCCCCC1)c1ccc([N+](=O)[O-])cc1Cl`, for which the “hERG current change (%, negative = inhibition) at 10uM” value was 8.47%. Take `Cn1c(SCCCC(=O)c2ccccc2)nnc1-c1ccncc1`: the “hERG current change (%, negative = inhibition) at 10uM” value is listed as -42.9%. With `Cl.OCCNc1nc(Nc2cccc(O)c2)nc2ccccc12` the figure was -23.8%; with `Cl.O=C(c1ccc(Cn2ccc([N+](=O)[O-])n2)cc1)N1CCN(Cc2ccccc2)CC1`, -56.1%. The figure for `CCN1C(=O)Nc2cccc3cccc1c23` is 1.65%.

With `COc1ccccc1-c1nnc(NC(=O)c2ccc(S(=O)(=O)N3CCCC3)cc2)o1`, the “hERG current change (%, negative = inhibition) at 10uM” value is listed as -17.3%. The figure for `O=C(NC1CCCC1)C(c1ccncc1)N(C(=O)c1ccco1)c1ccccc1` (stereo not drawn) is -5.61%; for `CN(C)CC(O)COc1cccc(OCC(O)CN(C)C)c1.Cl` (stereo not drawn) it is 11.8%. With `COC(=O)C1=C(c2ccccc2OCc2ccccc2)C[C@@H]2CC[C@H]1N2C(=O)NCc1ccc(N(C)C)cc1` the figure was 10.9%; with `COc1cccc(-c2nc(C(=O)NCCCN3CCOCC3)cc3c2[nH]c2ccccc23)c1`, -65.3%. In the case of `Cc1ccc(-n2c(Cc3noc4ccccc34)n[nH]c2=S)cc1`, the “hERG current change (%, negative = inhibition) at 10uM” value came to 8.59%.

Turning to `Cc1ccc(-c2nn(-c3ccc(F)cc3)cc2C(=O)N2CCN(C3CCS(=O)(=O)C3)CC2)cc1` (stereo not drawn), the “hERG current change (%, negative = inhibition) at 10uM” value is listed as -61.6%. With `COc1cccc(CNC(=O)C2CCN(Cc3cnn(-c4ccccc4)c3-n3cccc3)CC2)c1` the figure was -71.3%; with `CN(C)CCCN(C(=O)c1ccc(S(=O)(=O)N2CCCCCC2)cc1)c1nc2ccc(Br)cc2s1.Cl`, -22%; with `CCOC(=O)c1ccc(NC(=O)c2cc3c(s2)CCC3)cc1`, 6.15%. With `COc1ccc(C(=O)Nc2ccnn2C2CCN(Cc3cnn(C)c3)CC2)cc1`, the “hERG current change (%, negative = inhibition) at 10uM” value is 6.81%. `CC(=O)Nc1ccc(Br)cc1C(=O)C(=O)O`: the “hERG current change (%, negative = inhibition) at 10uM” value is on record as -2.93%. With `Cc1ccc(-n2c(SCC(=O)Nc3ccc4c(c3)OCCO4)nnc2-c2ccco2)cc1` the figure was -30.9%; with `COc1cc(C(=O)NCC2CCCCC2)cc(OC)c1OC`, -67.3%. With `Cc1ccc(C(=O)Oc2coc(CSc3nnc(NC(=O)C4CC4)s3)cc2=O)cc1` the figure was 16.6%; with `O=C(C1=C[C@@H](C2CC2)C[C@@H](OCc2ccc(CO)cc2)O1)N1CCN(Cc2ccccc2)CC1`, -58.7%; with `CCc1noc(C)c1C(=O)Nc1ccc(F)c(F)c1`, -15.4%. With `O=C(NCCCN1CCN(c2cccc(Cl)c2)CC1)c1cccc(N2CCCC2=O)c1` the figure was -38%; with `Cc1ccc(SCCNS(=O)(=O)c2ccc3c(c2)OCCO3)cc1`, 2.17%.

On to `CN1CCN(C=NC2=NN(c3cccc(C(F)(F)F)c3)CC2)CC1`, for which the “hERG current change (%, negative = inhibition) at 10uM” value is recorded as -23.9%. The figure for `O=C(Nc1cc(C(F)(F)F)ccc1N1CCOCC1)c1cccnc1` is -42.3%. With `Cc1nc2ccc(NC(=O)c3ccc(Cl)c(S(=O)(=O)N(C)c4ccccc4)c3)cc2s1`, the “hERG current change (%, negative = inhibition) at 10uM” value is 10.3%.

Turning to `Cc1cc(/C=N/n2cnnc2)c(C)n1-c1ccccc1`, the “hERG current change (%, negative = inhibition) at 10uM” value is reported as -4.02%. With `COc1ccc(S(=O)(=O)N2CCCCCC2)cc1NC(=O)CN1C(=O)NC(C)(c2ccccc2)C1=O` (stereo not drawn) the figure was -31.4%; with `COc1ccccc1NC(=O)CCS(=O)(=O)c1ccc2c(c1)NC(=O)C(C)S2` (stereo not drawn), -4.76%. With `COc1ccc(CCNC(=O)c2c[nH]c3ccccc3c2=O)cc1OC` the figure was -1.95%; with `O=C(CN1CCN(Cc2ccccc2F)CC1)Nc1ccccc1Cl`, -27.6%; with `CNC(=O)OCc1cccc(COC(=O)NC)n1.Cl`, 27.2%.

Regarding `CC(NC(=O)Cc1ccc(NS(=O)(=O)c2cccc(C(F)(F)F)c2)cc1)c1ccccn1` (stereo not drawn), the “hERG current change (%, negative = inhibition) at 10uM” value was determined as -7.55%.

On to `COc1cc(OC)cc(C(=O)Nc2ccc(S(=O)(=O)Nc3ncccn3)cc2)c1`, for which the “hERG current change (%, negative = inhibition) at 10uM” value is listed as 12.8%. With `CN(Cc1ccc(C#CCCO)cc1)CC1CCCN(CCc2ccc(Cl)cc2)C1` (stereo not drawn) the figure was -70.9%; with `CCOC(=O)CSCC(=O)Nc1cc(C)ccc1C`, 0.851%. Take `Br.O=C(Cn1c(NCCCO)nc2ccccc21)c1ccc(F)cc1`: the “hERG current change (%, negative = inhibition) at 10uM” value came to -9.54%. With `COc1cccc2c1OCC(CN1CCN(CCC(C)C)C(CCO)C1)=C2` (stereo not drawn) the figure was -3.37%.

Regarding `O=C(O)c1nn(-c2cccc(C(F)(F)F)c2)ccc1=O`, the “hERG current change (%, negative = inhibition) at 10uM” value is on record as 21.5%. The figure for `COc1ccc(C)cc1NC(=O)CN1C(=O)COc2ccc(S(=O)(=O)N3CCC(C)CC3)cc21` is 26.3%. With `COc1ccc(C(=O)NC(=S)Nc2cccnc2)cc1[N+](=O)[O-]` the figure was 4.69%; with `COc1ccc(NC(=O)CN(C)C(=O)/C=C/c2cn(Cc3ccccc3)nc2-c2cccnc2)cc1`, -25.9%. With `COc1ccccc1NS(=O)(=O)c1ccc(N/N=C(\C)C(C)C)c([N+](=O)[O-])c1` the figure was 9.29%. In the case of `Cc1cccc(C)c1NC(=O)C(NC=O)c1ccc(Cl)cc1` (stereo not drawn), the “hERG current change (%, negative = inhibition) at 10uM” value is 0.758%. With `CCOc1ccc(CC(=O)Nc2cccc(-c3ccc4nnc(C)n4n3)c2)cc1` the figure was -51.1%; with `CN(C(=O)c1ccc2c(c1)SC1=NS(=O)(=O)CCN12)C(c1ccccc1)c1ccccc1`, -61%. As to `Clc1ccc2c(c1)C(c1ccccc1Cl)=NCc1nnc(N3CCN(CCOc4ccccc4)CC3)n1-2.O=C(O)/C=C/C(=O)O`, the “hERG current change (%, negative = inhibition) at 10uM” value is listed as -72.7%. The figure for `COc1cc(-c2nc(S(=O)(=O)c3ccc(Cl)cc3)c(N3CCOCC3)o2)cc(OC)c1OC` is -3.17%. `COc1ccccc1-c1nnc2sc(COc3ccc(F)cc3)nn12`: the “hERG current change (%, negative = inhibition) at 10uM” value is listed as -74%. For the molecule `O=C(CSc1cn(Cc2cccc(F)c2)c2ccccc12)NCc1ccc(F)cc1`, the “hERG current change (%, negative = inhibition) at 10uM” value is given as 9.86%.

In the case of `CCc1cccc(OCC(O)Cn2c(N3CCCCC3)nc3c2c(=O)[nH]c(=O)n3C)c1` (stereo not drawn), the “hERG current change (%, negative = inhibition) at 10uM” value is reported as 13.7%. The figure for `Cc1cccc(N2CCN(C(=O)COc3ccc4ccc(=O)oc4c3)CC2)c1C` is 5.66%; for `Cc1sc2ncnc(NCC(c3ccco3)N(C)C)c2c1C.O=C(O)C(=O)O` (stereo not drawn) it is -33.7%. The figure for `O=C(c1ccccc1)c1c[nH]c(C(=O)NCCCn2ccnc2)c1` is 5.27%; for `O=C1c2cccc3cccc(c23)C(=O)N1CCN1CCN(CC(O)COc2ccccc2)CC1` (stereo not drawn) it is -60%. The figure for `CCc1ccc(-c2nn(-c3ccccc3C)cc2C(=O)N2CCN(C3CCS(=O)(=O)C3)CC2)cc1` (stereo not drawn) is -1.98%.
